Measurements reported in PubChem BioAssay AID1159580 (chemical genetic matrix, 2015).
Values joined by “and” are separate entries in the source; they are usually repeats but may differ in a detail not shown here. Equal entries are not always repeated. Among all 5,500 compounds or so, about 2,000 (36%) were called active. Inconclusive results (about 18%) are left out. No stated cut-off is given here; in the data, active means normalized growth mostly below about 0.91 (no sharp cut-off); inconclusive means no clear call, values can overlap the other calls; inactive means mostly above about 0.92. This is one part of the list.

Experiment: chemical genetic growth profiling, strain panel (AID 1159580);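 further: tested at 20 µM; growth read once vehicle control cultures reached saturation at 30 °C; 1 = growth at the plate median or of vehicle wells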
Conditions: S. cerevisiae deletion strains, growth OD

Measured: normalized growth

Fc1cccc(Cl)c1CSc1nncn1-c1ccc(OCc2ccccc2)cc1
inactive: locus YAL013W, strain DEP1, stronger effect = lower value 0.976 | locus YAR019C, strain CDC15, stronger effect = lower value 0.991 | locus YBL105C, strain PKC1, stronger effect = lower value 1.01 | locus YBR135W, strain CKS1, stronger effect = lower value 1 | locus YBR136W, strain MEC1, stronger effect = lower value 1 | locus YBR160W, strain CDC28, stronger effect = lower value 1.01 | locus YBR229C, strain ROT2, stronger effect = lower value 0.991 | locus YCL061C, strain MRC1, stronger effect = lower value 0.968 | locus YDL017W, strain CDC7, stronger effect = lower value 1.01 | locus YDL028C, strain MPS1, stronger effect = lower value 1 | locus YDL101C, strain DUN1, stronger effect = lower value 0.997 and 0.986 | locus YDL108W, strain KIN28, stronger effect = lower value 1 | locus YDL132W, strain cdc53, stronger effect = lower value 0.994 | locus YDL214C, strain PRR2, stronger effect = lower value 0.97 | locus YDR052C, strain DBF4, stronger effect = lower value 0.996 | locus YDR054C, strain cdc34, stronger effect = lower value 1.01 | locus YDR150W, strain NUM1, stronger effect = lower value 0.909 | locus YDR226W, strain ADK1, stronger effect = lower value 0.999 | locus YDR477W, strain SNF1, stronger effect = lower value 0.983 | locus YEL061C, strain CIN8, stronger effect = lower value 0.956 | locus YER123W, strain YCK3, stronger effect = lower value 0.958 | locus YER133W, strain GLC7, stronger effect = lower value 0.974 | locus YFL009W, strain cdc4, stronger effect = lower value 1.01 | locus YFL029C, strain CAK1, stronger effect = lower value 1 | locus YFR003C, strain YPI1, stronger effect = lower value 1.01 | locus YFR019W, strain FAB1, stronger effect = lower value 0.955 | locus YFR028C, strain CDC14, stronger effect = lower value 0.997 | locus YGR040W, strain KSS1, stronger effect = lower value 0.979 | locus YGR052W, strain FMP48, stronger effect = lower value 1.05 | locus YGR078C, strain PAC10, stronger effect = lower value 0.984 | locus YGR092W, strain DBF2, stronger effect = lower value 0.988 | locus YHR030C, strain SLT2, stronger effect = lower value 0.811 and 1.12 | locus YHR079C, strain IRE1, stronger effect = lower value 1.03 | locus YHR082C, strain KSP1, stronger effect = lower value 1.24 | locus YHR087W, strain rtc3, stronger effect = lower value 0.983 | locus YHR205W, strain SCH9, stronger effect = lower value 0.955 | locus YIL147C, strain SLN1, stronger effect = lower value 1 | locus YJL095W, strain BCK1, stronger effect = lower value 1.04 | locus YJL128C, strain PBS2, stronger effect = lower value 1.01 | locus YJL157C, strain FAR1, stronger effect = lower value 0.969 | locus YJR016C, strain ILV3, stronger effect = lower value 0.997 | locus YJR043C, strain POL32, stronger effect = lower value 0.98 | locus YJR066W, strain TOR1 (second series), stronger effect = lower value 0.967 | locus YJR066W, strain TOR1, stronger effect = lower value 1.23 | locus YJR075W, strain HOC1, stronger effect = lower value 0.988 | locus YKL048C, strain ELM1, stronger effect = lower value 0.977 | locus YKL067W, strain YNK1, stronger effect = lower value 0.999 | locus YKL101W, strain HSL1, stronger effect = lower value 0.989 | locus YKL190W, strain CNB1, stronger effect = lower value 0.985 | locus YKL193C, strain SDS22, stronger effect = lower value 0.996 | locus YKL203C, strain TOR2, stronger effect = lower value 1.06 | locus YLR039C, strain RIC1, stronger effect = lower value 0.792 | locus YLR058C, strain SHM2 (second series), stronger effect = lower value 0.991 | locus YLR085C, strain ARP6, stronger effect = lower value 0.831 | locus YLR113W, strain HOG1, stronger effect = lower value 1.01 | locus YLR133W, strain CKI1, stronger effect = lower value 0.949 | locus YLR262C, strain YPT6, stronger effect = lower value 0.838 | locus YLR403W, strain SFP1, stronger effect = lower value 0.965 | locus YML070W, strain DAK1, stronger effect = lower value 0.958 | locus YML094W, strain GIM5, stronger effect = lower value 0.948 | locus YMR001C, strain CDC5, stronger effect = lower value 1 | locus YMR205C, strain PFK2 (second series), stronger effect = lower value 0.965 | locus YMR219W, strain ESC1, stronger effect = lower value 0.985 | locus YMR263W, strain SAP30, stronger effect = lower value 0.963 | locus YMR277W, strain FCP1, stronger effect = lower value 0.988 | locus YNL006W, strain LST8, stronger effect = lower value 0.994 | locus YNL020C, strain ARK1, stronger effect = lower value 0.963 | locus YNL153C, strain GIM3, stronger effect = lower value 0.977 | locus YNL161W, strain CBK1, stronger effect = lower value 0.973 | locus YNL183C, strain NPR1, stronger effect = lower value 0.98 | locus YNL207W, strain RIO2, stronger effect = lower value 1 | locus YNL222W, strain SSU72, stronger effect = lower value 0.995 | locus YNL298W, strain CLA4 (second series), stronger effect = lower value 0.929 | locus YNL307C, strain MCK1 (second series), stronger effect = lower value 0.963 | locus YNL322C, strain KRE1, stronger effect = lower value 0.988 | locus YNR030W, strain Alg12, stronger effect = lower value 0.964 | locus YOL078W, strain AVO1, stronger effect = lower value 0.977 | locus YOL136C, strain PFK27, stronger effect = lower value 0.952 | locus YOR061W, strain CKA2, stronger effect = lower value 0.982 | locus YOR119C, strain RIO1, stronger effect = lower value 1.04 | locus YOR231W, strain MKK1, stronger effect = lower value 1.05 | locus YOR329C, strain SCD5, stronger effect = lower value 1 | locus YPL031C, strain PHO85, stronger effect = lower value 0.986 | locus YPL055C, strain LGE1, stronger effect = lower value 0.847 | locus YPL153C, strain RAD53, stronger effect = lower value 0.992 | locus YPL204W, strain HRR25, stronger effect = lower value 0.973 | locus YPL209C, strain IPL1, stronger effect = lower value 0.994 | locus YPL241C, strain CIN2, stronger effect = lower value 0.949 | locus YPL256C, strain CLN2, stronger effect = lower value 0.983 | locus YPR025C, strain CCL1, stronger effect = lower value 1.01 | locus YPR106W, strain ISR1, stronger effect = lower value 0.987 | locus YPR111W, strain DBF20, stronger effect = lower value 0.986 | locus YPR135W, strain CTF4, stronger effect = lower value 0.832 | strain NNK1, stronger effect = lower value 0.984 | strain TSCII, stronger effect = lower value 0.986
